The values below come from PubChem BioAssay (NCATS).

Molecules are shown by their SMILES. Inconclusive results are not listed. Where a call stands in place of a potency, no number is given. Activity calls are given as the source filed them. Calls come from the whole dose curve; as a rule, active = well fitted inhibition curve with a large enough effect; inconclusive = small, poorly fitted or top-dose-only effect; inactive = flat fitted curve, though single readings scatter.

For the experiment, the target named is Calcium and integrin-binding protein 1 (Homo sapiens) (UniProt Q99828). Put plainly: Primary qHTS for Identification of Calcium Integrin Binding Protein 1 (CIB1) Competitor (AID 1508620). Note: top concentration of the series differs between compounds. The conditions noted are these: CIB1-GST / FITC-alphaIIb peptide fluorescence polarization; series mostly up to 114 µM. The procedure, abridged: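 Fluorescence polarization competition: GST-tagged CIB1 (1 uM final) preincubated with compound 15 min at room temperature, then FITC-labelled alphaIIb peptide (100 nM final) added. After 15 min at room temperature, polarization read at Ex 480/Em 540.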
Chain of Calcium and integrin-binding protein 1 (Homo sapiens) (Q99828 whole entry, looked up): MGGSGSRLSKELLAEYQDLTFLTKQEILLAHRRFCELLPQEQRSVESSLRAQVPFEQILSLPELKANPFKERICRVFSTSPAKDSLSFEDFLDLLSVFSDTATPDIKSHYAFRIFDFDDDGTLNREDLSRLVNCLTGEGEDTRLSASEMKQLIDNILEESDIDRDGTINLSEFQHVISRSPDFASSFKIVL
(In general: Quantitative high-throughput screening tests each substance at several concentrations.)
For the molecule `CCN1CC2(COC)C3[C@@H](OC)C4C1C3(C1C[C@]3(O)[C@H](OC(=O)c5ccccc5)C1[C@]4(OC(C)=O)[C@@H](O)[C@@H]3OC)[C@H](OC)C[C@H]2O` (stereo not given in full), the Potency entry was “inactive”. The same measure for `C/C=C(\C)C(=O)OC1CC2C(CC=C3CC(OC4CC(OC)C(OC5CC(OC)C(OC6OC(C)C(OC7OC(CO)C(O)C(O)C7O)C(OC)C6O)C(C)O5)C(C)O4)CCC32C)C2(O)CCC(C(C)=O)C12C` (stereo not given): “inactive”; for `C=C[C@H]1[C@H](O[C@@H]2O[C@H](CO)[C@@H](O)[C@H](O)[C@H]2O)OC=C2C(=O)OCC[C@H]21`: “inactive”; for `CC1=C2C(=O)C3[C@@H](CC=C4C[C@@H](O)CC[C@@]43C)[C@@H]2CC[C@]12O[C@@H]1C[C@H](C)CN[C@H]1[C@H]2C` (stereo not given in full): “inactive”. With `C[C@H]1O[C@@H](O[C@H]2C[C@@H](O)[C@]3(CO)C4C(CC[C@]3(O)C2)[C@@]2(O)CC[C@H](C3=CC(=O)OC3)[C@@]2(C)C[C@H]4O)[C@@H](O)[C@@H](O)[C@H]1O` (stereo not given in full), the Potency entry was “inactive”. The same measure for `COC1CC(O[C@H]2CC[C@]3(C=O)C4CC[C@]5(C)[C@@H](C6=CC(=O)OC6)CC[C@]5(O)[C@@H]4CC[C@]3(O)C2)OC(C)C1O[C@@H]1O[C@H](CO)[C@@H](O)[C@H](O)[C@H]1O` (stereo not given in full): “inactive”. For `CC12CCC3C(CCC4(O)CC(O)CCC34C=O)C1(O)CCC2C1=CC(=O)OC1` (stereo not given), the Potency entry was “inactive”. The same measure for `C[C@@]12C[C@@H](c3ccoc3)OC(=O)C1CC[C@]1(C)[C@H]2[C@H]2C=C[C@]1(O)C(=O)O2` (stereo not given in full): “inactive”. To `COC1CC(O[C@H]2CC[C@@]3(C)C(=CCC4C3C(O)[C@@H](O)[C@]3(C)[C@@H](C(C)=O)CC[C@]43O)C2)OC(C)C1OC1CC(OC)C(OC2OC(C)C(O)C(O)C2O)C(C)O1` (stereo not given in full) belongs “inactive”. With `COC1=CC(=O)O[C@@H](/C=C/c2ccccc2)C1`, the Potency entry is “inactive”. The same measure for `C[C@@H]1C(=O)O[C@H]2[C@H](O)[C@@]34[C@@H]5OC(=O)[C@@]3(O[C@@H]3OC(=O)[C@@H](O)[C@@]34[C@H](C(C)(C)C)[C@H]5O)[C@@]12O`: “inactive”. Take `COc1c(C(C)C)cc2c(c1O)[C@@]1(C(=O)O)CCCC(C)(C)C1CC2` (stereo not given in full): the Potency result is “inactive”. As to `C1=C2CCCN[C@H]2[C@@H]2C[C@H]1[C@H]1CCCCN1C2`, the Potency result is “inactive”. To `Clc1ccc(N2C[C@H]3CC[C@@H](C2)N3)nn1` belongs “inactive”; to `COC1CC(OC2CCC3(C)C(=CCC4C3CCC3(C)C(C(C)OC5OC(COC6OC(CO)C(O)C(O)C6O)C(O)C(O)C5O)CCC43O)C2)OC(C)C1OC1OC(C)C(O)C(OC)C1O` (stereo not given), “inactive”.
